# Source: PubChem BioAssay (NCI)
# This is part of a sample that, as a whole, favours compounds with a hit. Of some 79,000 tested, about 15% had one in any assay. Values without a mark were called inactive. Activity calls are given as the source filed them. Cut-off read from the data, not from the text of the source: active = growth inhibition above about 70%; inactive = the rest.
# Assays:
# [1] = NCI Yeast Anticancer Drug Screen. Data for the rad52 strain (AID 147);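 note: 0% = growth of vehicle-treated control cultures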; conditions: S. cerevisiae rad52 mutant growth inhibition, active compounds read high
# How it was run: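 Vehicle-treated cultures served as the reference for growth inhibition of compound-exposed yeast bearing a DNA repair mutation.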
# [2] = NCI Yeast Anticancer Drug Screen. Data for the wt1 strain (AID 149);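 note: 0% = growth of vehicle-treated wt1 cultures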; conditions: S. cerevisiae wt1 strain (SPY 50644) growth inhibition, active compounds read high
# How it was run: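 wt1 yeast, compound-treated; % growth inhibition vs vehicle control.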
# [3] = NCI Yeast Anticancer Drug Screen. Data for the rad50EPP+ strain (AID 151);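 note: 0% = growth of vehicle-treated control cultures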; conditions: S. cerevisiae rad50 mutant strain, active compounds read high
# How it was run: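 In this screen, rad50EPP+ yeast were exposed to compounds. Growth inhibition was scored against vehicle-treated controls.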
# [4] = NCI Yeast Anticancer Drug Screen. Data for the mgt1 strain (AID 153); conditions: S. cerevisiae mgt1 mutant growth inhibition, active compounds read high
# How it was run: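 mgt1 strain exposed; growth vs vehicle control recorded as inhibition.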
# [5] = NCI Yeast Anticancer Drug Screen. Data for the rad50 strain (AID 155);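 note: 0% = growth of vehicle-only cultures of the same strain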; conditions: S. cerevisiae rad50 strain growth inhibition, active compounds read high
# How it was run: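 Genetically altered yeast (DNA repair pathway); compound treatment; growth inhibition vs vehicle ctrl.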
# [6] = NCI Yeast Anticancer Drug Screen. Data for the mec2-1 strain (AID 157); conditions: S. cerevisiae mec2-1 strain, active compounds read high
# How it was run: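 Vehicle-treated cultures served as reference for growth inhibition of compound-exposed mec2-1 yeast.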
# [7] = NCI Yeast Anticancer Drug Screen. Data for the rad14 strain (AID 159);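 note: 0% = growth of vehicle-treated control cultures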; conditions: S. cerevisiae rad14 strain growth inhibition, active compounds read high
# How it was run: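 Test compounds were applied to a repair-deficient yeast strain. Its growth was then compared with that of cultures given vehicle alone, and inhibition was expressed relative to those controls.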
# [8] = NCI Yeast Anticancer Drug Screen. Data for the sgs1 mgt1 strain (AID 161);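 note: 0% = growth of cultures given vehicle only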; conditions: S. cerevisiae sgs1 mgt1 strain, active compounds read high
# How it was run: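 Test agents were incubated with a DNA-repair-mutant yeast strain. Growth was then read and compared against vehicle-treated controls.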
# [9] = NCI Yeast Anticancer Drug Screen. Data for the CLN2oe strain (AID 163);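 note: 0% = growth of vehicle-only control cultures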; conditions: S. cerevisiae CLN2oe strain, active compounds read high
# How it was run: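 Inhibition relative to vehicle-treated yeast is reported. Cells: strain with genetic alteration in cell-cycle control, grown with compound.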
# [10] = NCI Yeast Anticancer Drug Screen. Data for the cln2 rad14 strain (AID 165);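 note: 0% = growth equal to vehicle treated cultures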; conditions: S. cerevisiae cln2 rad14 strain, active compounds read high
# How it was run: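 Each compound was tested on cln2 rad14 yeast. Inhibition of growth was calculated against vehicle-exposed controls.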
# [11] = NCI Yeast Anticancer Drug Screen. Data for the bub3 strain (AID 167); conditions: S. cerevisiae bub3 mutant strain, active compounds read high
# How it was run: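 Yeast carrying a defined mutation is treated with each compound, and growth is compared with that of vehicle-exposed cells to give inhibition.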
# [12] = NCI Yeast Anticancer Drug Screen. Data for the wt2 strain (AID 169);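 note: 0% = growth of vehicle-treated yeast cultures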; conditions: S. cerevisiae wt2 strain growth inhibition, active compounds read high
# How it was run: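 Inhibition of yeast growth was determined after compound treatment, normalised to controls receiving only vehicle.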
# [13] = NCI Yeast Anticancer Drug Screen. Data for the mlh1 strain (AID 171);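 note: 0% = growth of vehicle-treated control cultures of the same strain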; conditions: S. cerevisiae mlh1 strain growth inhibition, active compounds read high
# How it was run: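 Vehicle-normalised growth inhibition of a repair- or checkpoint-altered yeast strain following compound treatment.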
# [14] = NCI Yeast Anticancer Drug Screen. Data for the sgs1 strain (AID 173);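 note: 0% = growth of vehicle-only control cultures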; conditions: S. cerevisiae sgs1 mutant, active compounds read high
# How it was run: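 Screen format: yeast with repair or checkpoint alterations, compound exposure, growth read relative to vehicle.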
# [15] = NCI Yeast Anticancer Drug Screen. Data for the mlh1 rad18 strain (AID 175); conditions: S. cerevisiae mlh1 rad18 strain growth inhibition, active compounds read high
# How it was run: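 Vehicle-treated cultures served as the reference for growth inhibition in a yeast strain carrying DNA damage repair alterations exposed to each compound.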
# [16] = NCI Yeast Anticancer Drug Screen. Data for the rad18 strain (AID 177); conditions: S. cerevisiae rad18 mutant growth inhibition, active compounds read high
# How it was run: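 Test articles were incubated with altered yeast defective in DNA damage repair. Results are given as inhibition of growth versus vehicle.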
# [17] = at 5.0 µM (retest, dose inferred, filed as 0.5)
# [18] = at 50.0 µM (retest, dose inferred, filed as 5.0)
smiles,measurement,setting,value
O=c1cccccc1[O-].O=c1cccccc1[O-].O=c1cccccc1[O-].[Eu+3],growth inhibition,[1]; at 1.2 µM,2%
same,growth inhibition,[1]; at 3.7 µM,3%
same,growth inhibition,[1]; at 11.0 µM,32%
same,growth inhibition,[1]; at 33.0 µM,97% (active)
same,growth inhibition,[1]; at 100.0 µM,97% (active)
same,growth inhibition,[2]; at 1.2 µM,6%
same,growth inhibition,[2]; at 3.7 µM,2%
same,growth inhibition,[2]; at 11.0 µM,14%
same,growth inhibition,[2]; at 33.0 µM,97% (active)
same,growth inhibition,[2]; at 100.0 µM,97% (active)
same,growth inhibition,[3]; at 1.2 µM,0%
same,growth inhibition,[3]; at 3.7 µM,-1%
same,growth inhibition,[3]; at 11.0 µM,16%
same,growth inhibition,[3]; at 33.0 µM,95% (active)
same,growth inhibition,[3]; at 100.0 µM,96% (active)
same,growth inhibition,[4]; at 1.2 µM,13%
same,growth inhibition,[4]; at 3.7 µM,8%
same,growth inhibition,[4]; at 11.0 µM,14%
same,growth inhibition,[4]; at 33.0 µM,97% (active)
same,growth inhibition,[4]; at 100.0 µM,98% (active)
same,growth inhibition,[5]; at 1.2 µM,6%
same,growth inhibition,[5]; at 3.7 µM,-29%
same,growth inhibition,[5]; [17],38%
same,growth inhibition,[5]; at 11.0 µM,71% (active)
same,growth inhibition,[5]; at 33.0 µM,97% (active)
same,growth inhibition,[5]; [18],38%
same,growth inhibition,[5]; at 50.0 µM,92.5% (active)
same,growth inhibition,[5]; at 100.0 µM,93% (active)
same,growth inhibition,[6]; at 1.2 µM,-1%
same,growth inhibition,[6]; at 3.7 µM,2%
same,growth inhibition,[6]; [17],26%
same,growth inhibition,[6]; at 11.0 µM,16%
same,growth inhibition,[6]; at 33.0 µM,90% (active)
same,growth inhibition,[6]; [18],26%
same,growth inhibition,[6]; at 50.0 µM,91.7% (active)
same,growth inhibition,[6]; at 100.0 µM,98% (active)
same,growth inhibition,[7]; at 1.2 µM,3%
same,growth inhibition,[7]; at 3.7 µM,7%
same,growth inhibition,[7]; at 11.0 µM,25%
same,growth inhibition,[7]; at 33.0 µM,98% (active)
same,growth inhibition,[7]; at 100.0 µM,98% (active)
same,growth inhibition,[8]; [17],65%
same,growth inhibition,[8]; [18],65%
same,growth inhibition,[8]; at 50.0 µM,89.7% (active)
same,growth inhibition,[9]; at 1.2 µM,5%
same,growth inhibition,[9]; at 3.7 µM,11%
same,growth inhibition,[9]; at 11.0 µM,25%
same,growth inhibition,[9]; at 33.0 µM,92% (active)
same,growth inhibition,[9]; at 100.0 µM,98% (active)
same,growth inhibition,[10]; [17],5%
same,growth inhibition,[10]; [18],5%
same,growth inhibition,[10]; at 50.0 µM,86.7% (active)
same,growth inhibition,[11]; at 1.2 µM,1%
same,growth inhibition,[11]; at 3.7 µM,1%
same,growth inhibition,[11]; [17],8%
same,growth inhibition,[11]; at 11.0 µM,2%
same,growth inhibition,[11]; at 33.0 µM,96% (active)
same,growth inhibition,[11]; [18],8%
same,growth inhibition,[11]; at 50.0 µM,92.8% (active)
same,growth inhibition,[11]; at 100.0 µM,98% (active)
same,growth inhibition,[12]; at 1.2 µM,1%
same,growth inhibition,[12]; at 3.7 µM,3%
same,growth inhibition,[12]; at 11.0 µM,22%
same,growth inhibition,[12]; at 33.0 µM,99% (active)
same,growth inhibition,[12]; at 100.0 µM,98% (active)
same,growth inhibition,[13]; at 1.2 µM,-4%
same,growth inhibition,[13]; at 3.7 µM,-1%
same,growth inhibition,[13]; at 11.0 µM,13%
same,growth inhibition,[13]; at 33.0 µM,95% (active)
same,growth inhibition,[13]; at 100.0 µM,98% (active)
same,growth inhibition,[14]; at 1.2 µM,2%
same,growth inhibition,[14]; at 3.7 µM,1%
same,growth inhibition,[14]; at 11.0 µM,26%
same,growth inhibition,[14]; at 33.0 µM,98% (active)
same,growth inhibition,[14]; at 100.0 µM,98% (active)
same,growth inhibition,[15]; [17],24%
same,growth inhibition,[15]; [18],24%
same,growth inhibition,[15]; at 50.0 µM,89.8% (active)
same,growth inhibition,[16]; at 1.2 µM,3%
same,growth inhibition,[16]; at 3.7 µM,15%
same,growth inhibition,[16]; at 11.0 µM,42%
same,growth inhibition,[16]; at 33.0 µM,98% (active)
same,growth inhibition,[16]; at 100.0 µM,97% (active)
CCC(C)COC(=O)Nc1cccc(Cl)c1 (stereo not drawn),growth inhibition,[1]; at 1.2 µM,5%
same,growth inhibition,[1]; at 3.7 µM,6%
same,growth inhibition,[1]; at 11.0 µM,11%
same,growth inhibition,[1]; at 33.0 µM,59%
same,growth inhibition,[1]; at 100.0 µM,91% (active)
same,growth inhibition,[2]; at 1.2 µM,1%
same,growth inhibition,[2]; at 3.7 µM,-1%
same,growth inhibition,[2]; at 11.0 µM,0%
same,growth inhibition,[2]; at 33.0 µM,6%
same,growth inhibition,[2]; at 100.0 µM,99% (active)
same,growth inhibition,[3]; at 1.2 µM,6%
same,growth inhibition,[3]; at 3.7 µM,15%
same,growth inhibition,[3]; at 11.0 µM,39%
same,growth inhibition,[3]; at 33.0 µM,61%
same,growth inhibition,[3]; at 100.0 µM,72% (active)
same,growth inhibition,[4]; at 1.2 µM,-7%
same,growth inhibition,[4]; at 3.7 µM,0%
same,growth inhibition,[4]; at 11.0 µM,-8%
same,growth inhibition,[4]; at 33.0 µM,29%
same,growth inhibition,[4]; at 100.0 µM,99% (active)
same,growth inhibition,[5]; at 1.2 µM,9%
same,growth inhibition,[5]; at 3.7 µM,22%
same,growth inhibition,[5]; [17],-7%
same,growth inhibition,[5]; at 11.0 µM,25%
same,growth inhibition,[5]; at 33.0 µM,68%
same,growth inhibition,[5]; [18],54%
same,growth inhibition,[5]; at 50.0 µM,98.9% (active)
same,growth inhibition,[5]; at 100.0 µM,99% (active)
same,growth inhibition,[6]; at 1.2 µM,-5%
same,growth inhibition,[6]; at 3.7 µM,-10%
same,growth inhibition,[6]; [17],-1%
same,growth inhibition,[6]; at 11.0 µM,-34%
same,growth inhibition,[6]; at 33.0 µM,-1%
same,growth inhibition,[6]; [18],32%
same,growth inhibition,[6]; at 50.0 µM,98.1% (active)
same,growth inhibition,[6]; at 100.0 µM,98% (active)
same,growth inhibition,[7]; at 1.2 µM,3%
same,growth inhibition,[7]; at 3.7 µM,2%
same,growth inhibition,[7]; at 11.0 µM,2%
same,growth inhibition,[7]; at 33.0 µM,34%
same,growth inhibition,[7]; at 100.0 µM,99% (active)
same,growth inhibition,[8]; [17],-4%
same,growth inhibition,[8]; [18],53%
same,growth inhibition,[8]; at 50.0 µM,98.8% (active)
same,growth inhibition,[9]; at 1.2 µM,0%
same,growth inhibition,[9]; at 3.7 µM,1%
same,growth inhibition,[9]; at 11.0 µM,-7%
same,growth inhibition,[9]; at 33.0 µM,4%
same,growth inhibition,[9]; at 100.0 µM,99% (active)
same,growth inhibition,[10]; [17],-24%
same,growth inhibition,[10]; [18],1%
same,growth inhibition,[10]; at 50.0 µM,97.5% (active)
same,growth inhibition,[11]; at 1.2 µM,-2%
same,growth inhibition,[11]; at 3.7 µM,-4%
same,growth inhibition,[11]; [17],-14%
same,growth inhibition,[11]; at 11.0 µM,12%
same,growth inhibition,[11]; at 33.0 µM,27%
same,growth inhibition,[11]; [18],25%
same,growth inhibition,[11]; at 50.0 µM,98.6% (active)
same,growth inhibition,[11]; at 100.0 µM,99% (active)
